The supplement of paper PMC6089552
Out of some 3,200 compounds screened, about 300 (9.4%) showed activity. The sample as a whole holds a higher share of actives than the screen did.

Tested on: A673/TR/shEF
Experiment: cell viability (LOESS-normalised, relative to median of negative controls) (log2 ratio); higher = more viable cells (less compound effect), active = hit call of the paper (over 3 MAD below the median)
Details: treatment time: 72 h
In short: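 Viability of A673/TR/shEF Ewing sarcoma cells was determined by CellTiter-Glo luminescence. The cells, at 1,500 per well in 384-well plates, were grown with or without doxycycline from 24 h before compound addition to switch on EWS-FLI1 shRNA knockdown, then exposed for three days to library compounds at two or more concentrations or to DMSO controls. Signals were LOESS-corrected plate by plate, normalised to the negative-control median and log2-transformed.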

[1] = 0.25 µM, library screen: screen1, EWS-FLI1 expression: high (no doxycycline)
[2] = 0.25 µM, library screen: screen1, EWS-FLI1 expression: low (doxycycline-induced shRNA knockdown)
[3] = 2.5 µM, library screen: screen1, EWS-FLI1 expression: high (no doxycycline)
[4] = 2.5 µM, library screen: screen1, EWS-FLI1 expression: low (doxycycline-induced shRNA knockdown)
[5] = 0.25 µM, library screen: screen2, EWS-FLI1 expression: high (no doxycycline)
[6] = 0.25 µM, library screen: screen2, EWS-FLI1 expression: low (doxycycline-induced shRNA knockdown)
[7] = 2.5 µM, library screen: screen2, EWS-FLI1 expression: high (no doxycycline)
[8] = 2.5 µM, library screen: screen2, EWS-FLI1 expression: low (doxycycline-induced shRNA knockdown)

Measured: cell viability (log2)

O=C1/C(=C\c2ccccc2F)SC(=S)N1CN1CCOCC1
inactive: [1] 0.128 | [2] 0.0809 | [3] 0.107 | [4] -0.00103

O=C(O)CCCCCCCC(=O)O
active: [5] -0.13
inactive: [1] 0.000753 | [2] 0.0938 | [6] 0.0952 | [3] 0.149 | [4] 0.152 | [7] 0.0755 | [8] 0.0904

CC(=O)NCCCCCC(=O)O
inactive: [1] 0.0566 | [2] 0.106 | [3] 0.0136 | [4] 0.0704

CCCCCCCC/C=C\CCCCCCCC(=O)O
inactive: [5] 0.0706 | [6] 0.117 | [7] 0.0994 | [8] 0.08

NCCCCC(=O)O
inactive: [1] 0.172 | [2] 0.0951 | [6] 0.128 | [3] 0.237 | [4] 0.0298 | [7] 0.0908 | [8] 0.116
active: [5] -0.118

NCCCC(=O)O
inactive: [1] 0.0628 | [2] 0.0888 | [5] 0.148 | [6] 0.12 | [3] 0.21 | [4] 0.0413 | [7] 0.0279 | [8] 0.142

NCCCCCC(=O)O
inactive: 0.103 µM, library screen: screen3, EWS-FLI1 expression: high (no doxycycline) 0.214 | 0.103 µM, library screen: screen3, EWS-FLI1 expression: low (doxycycline-induced shRNA knockdown) 0.078 | [1] 0.0812 | [2] 0.00994 | [5] -0.00366 | [6] 0.09 | 0.308 µM, library screen: screen3, EWS-FLI1 expression: high (no doxycycline) 0.0847 | 0.308 µM, library screen: screen3, EWS-FLI1 expression: low (doxycycline-induced shRNA knockdown) 0.0858 | 0.926 µM, library screen: screen3, EWS-FLI1 expression: high (no doxycycline) 0.107 | 0.926 µM, library screen: screen3, EWS-FLI1 expression: low (doxycycline-induced shRNA knockdown) 0.0768 | [3] 0.144 | [4] 0.111 | [7] 0.0922 | [8] 0.111 | 2.8 µM, library screen: screen3, EWS-FLI1 expression: high (no doxycycline) 0.141 | 2.8 µM, library screen: screen3, EWS-FLI1 expression: low (doxycycline-induced shRNA knockdown) 0.0677 | 8.3 µM, library screen: screen3, EWS-FLI1 expression: high (no doxycycline) 0.085 | 8.3 µM, library screen: screen3, EWS-FLI1 expression: low (doxycycline-induced shRNA knockdown) 0.128 | 25 µM, library screen: screen3, EWS-FLI1 expression: high (no doxycycline) 0.0538 | 25 µM, library screen: screen3, EWS-FLI1 expression: low (doxycycline-induced shRNA knockdown) 0.145

COC(=O)[C@@H]1OC(=O)C2OC23[C@@]1(C)CCC1[C@]2(C)C(C[C@@H](O)[C@]13C)C(C)(C)[C@H](OC(C)=O)C[C@@H]2OC(C)=O (stereo partly drawn)
inactive: [1] 0.0653 | [2] 0.123 | [3] 0.0967 | [4] 0.0969

COCCN1C(=O)C(=Cc2c(Cl)cccc2Cl)SC1=S
inactive: [1] 0.153 | [2] 0.208 | [3] 0.122 | [4] 0.19

COc1c(C=O)c(O)cc2c1C(=O)c1ccccc1C2=O
inactive: 0.025 µM, library screen: screen1, EWS-FLI1 expression: high (no doxycycline) 0.0865 | 0.025 µM, library screen: screen1, EWS-FLI1 expression: low (doxycycline-induced shRNA knockdown) 0.0031 | [1] 0.118 | [2] -0.13 | [3] 0.0699 | [4] -0.209 | 25 µM, library screen: screen1, EWS-FLI1 expression: high (no doxycycline) 0.0121 | 25 µM, library screen: screen1, EWS-FLI1 expression: low (doxycycline-induced shRNA knockdown) -0.781

COc1cc(C)c2c(=O)c3c(O)cc(O)cc3oc2c1
inactive: [1] -0.0797 | [2] 0.0363 | [3] 0.0175 | [4] 0.108

CC(C)c1c(O)ccc2c1CCC1[C@@](C)(C=O)CCC[C@]21C (stereo partly drawn)
inactive: [1] 0.0641 | [2] 0.0754 | [3] 0.163 | [4] 0.289

CC1=C(C(=O)Nc2ccccc2Cl)C(c2ccc(O)cc2)NC(=S)N1 (stereo not drawn)
inactive: [1] 0.145 | [2] -0.0151 | [3] 0.191 | [4] -0.0985

CCN(CC)c1ccc(C2C(C(=O)OC)=C(C)NC(C)=C2C(=O)OC)cc1
inactive: [1] 0.121 | [2] 0.087 | [3] 0.202 | [4] 0.078

CC[C@H](CC[C@@H](C)[C@H]1CC[C@H]2[C@@H]3CC=C4C[C@@H](OC(C)=O)CC[C@]4(C)[C@H]3CC[C@]12C)C(C)C
inactive: [1] 0.121 | [2] 0.139 | [3] 0.109 | [4] 0.182

CCCCCCCCCCCCC(=O)N1CCCCC1CNC(=O)C(N)CCCCN (stereo not drawn)
inactive: [5] 0.125 | [6] 0.1 | [7] 0.117 | [8] 0.072

COc1ccc(CN2CCN(Cc3ccc(C)cc3)CC2)c(OC)c1OC
inactive: [1] 0.0669 | [2] 0.0696 | [3] 0.138 | [4] 0.00566

C=CCc1ccc(OC(=O)c2ccccc2)c(OC)c1
inactive: [1] 0.102 | [2] -0.0537 | [3] 0.111 | [4] 0.0334

C=CCc1ccc(O)c(OC)c1
inactive: [1] 0.0882 | [2] 0.124 | [3] 0.127 | [4] 0.12

N/C(=N\S(=O)(=O)Cc1ccccc1)Nc1nc2ccccc2o1
inactive: [1] 0.0883 | [2] 0.00923 | [3] 0.149 | [4] 0.031

COc1ccc2c(c1)CCC1=CC(=O)CCC12C (stereo not drawn)
inactive: [1] 0.119 | [2] 0.144 | [3] 0.0987 | [4] 0.126

OC[C@@H](O)[C@@H](O[C@@H]1O[C@H](CO)[C@@H](O)[C@H](O)[C@H]1O)[C@H](O)[C@@H](O)CO
inactive: [1] 0.117 | [2] 0.055 | [3] 0.143 | [4] 0.0198

NC(N)=NCCN1CCCCCCC1
inactive: [1] 0.086 | [2] 0.0896 | [3] 0.182 | [4] 0.105

[O-]n1ccccc1=S.[O-]n1ccccc1=S.[Zn+2]
active: [3] -0.205
inactive: [1] 0.17 | [2] 0.0708 | [4] 0.0604
